About 8,800 targets were measured; listed, in parts, are those with a hit and a random draw of the rest. About 0.5% of all pairs of compound and target were hits. Values without a mark were called inactive.
Key:
Assay in all cases: log2 fold change, soluble protein after heating vs DMSO (PISA); higher = thermal stabilisation; K562 lysate, 10 uM; active = over 0.2 and 3.5 SD of the protein, either way, in both replicates (recomputed)
nilotinib = compound: Cc1cn(-c2cc(NC(=O)c3ccc(C)c(Nc4nccc(-c5cccnc5)n4)c3)cc(C(F)(F)F)c2)cn1 [nilotinib]
In short: (§1)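 Thermal stability, expressed as log-two fold change relative to solvent controls, is given from duplicates. Crude K562 extract in PBS pH 7.4 with 1 mM MgCl2, at 1 mg/mL protein, was treated with 10 μM compound for 30 min and heated in aliquots for 3 min across 48°C-58°C. After pooling, adjustment to 0.5% NP-40 at 4°C and centrifugation at 21,000xg for 90 min, supernatant protein was measured by TMTpro 16plex LC-MS/MS with channel sums equalised.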

[1] = compound: Cc1nc(Nc2n[nH]c3c2CN(C(=O)N[C@H](CN(C)C)c2ccccc2)C3(C)C)c2sccc2n1
In short: as §1

dasatinib = compound: Cc1nc(Nc2ncc(C(=O)Nc3c(C)cccc3Cl)s2)cc(N2CCN(CCO)CC2)n1 [dasatinib]
In short: as §1

[2] = compound: Cc1ncc(-c2ccnc(Nc3ccc(S(C)(=O)=O)cc3)n2)n1C(C)C
In short: as §1

[3] = compound: Cn1cc(-c2ccc3c(c2)CCN3C(=O)Cc2cccc(C(F)(F)F)c2)c2c(N)ncnc21
In short: as §1

quisinostat = compound: Cn1cc(CNCC2CCN(c3ncc(C(=O)NO)cn3)CC2)c2ccccc21 [quisinostat]
In short: as §1

tipifarnib = compound: Cn1cncc1[C@@](N)(c1ccc(Cl)cc1)c1ccc2c(c1)c(-c1cccc(Cl)c1)cc(=O)n2C [tipifarnib]
In short: as §1

[4] = compound: NC(=O)Nc1cc(-c2cccc(F)c2)sc1C(=O)N[C@H]1CCCNC1
In short: as §1

[5] = compound: NC(=O)c1cnc(N[C@@H]2CCCC[C@@H]2N)nc1Nc1cccc(-n2nccn2)c1
In short: as §1

[6] = compound: NC1(c2ccc(-c3nc4ccn5c(=O)[nH]nc5c4cc3-c3ccccc3)cc2)CCC1
In short: as §1

Chain of UniProt Q5T3J3 (Q5T3J3 whole entry, looked up): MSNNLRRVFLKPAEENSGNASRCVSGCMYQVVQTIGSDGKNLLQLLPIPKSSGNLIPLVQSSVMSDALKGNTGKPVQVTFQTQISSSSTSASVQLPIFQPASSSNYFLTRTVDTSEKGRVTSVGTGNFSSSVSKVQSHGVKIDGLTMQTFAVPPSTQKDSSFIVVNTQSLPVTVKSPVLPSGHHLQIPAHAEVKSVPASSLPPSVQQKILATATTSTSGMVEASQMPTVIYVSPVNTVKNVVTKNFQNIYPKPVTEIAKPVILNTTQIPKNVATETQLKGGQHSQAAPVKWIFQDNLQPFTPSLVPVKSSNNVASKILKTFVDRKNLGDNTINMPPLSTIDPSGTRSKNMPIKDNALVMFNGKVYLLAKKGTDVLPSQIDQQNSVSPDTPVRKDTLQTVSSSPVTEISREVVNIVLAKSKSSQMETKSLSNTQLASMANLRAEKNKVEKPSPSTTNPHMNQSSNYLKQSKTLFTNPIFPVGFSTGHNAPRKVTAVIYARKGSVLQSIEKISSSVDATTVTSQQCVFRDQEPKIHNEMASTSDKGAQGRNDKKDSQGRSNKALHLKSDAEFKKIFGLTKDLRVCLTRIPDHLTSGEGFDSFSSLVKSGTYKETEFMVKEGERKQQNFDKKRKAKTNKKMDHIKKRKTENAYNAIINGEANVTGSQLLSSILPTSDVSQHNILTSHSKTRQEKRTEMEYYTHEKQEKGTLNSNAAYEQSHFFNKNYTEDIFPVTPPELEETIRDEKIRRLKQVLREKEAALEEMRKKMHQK
Chain of UniProt Q9NZB8 (Q9NZB8 whole entry, looked up): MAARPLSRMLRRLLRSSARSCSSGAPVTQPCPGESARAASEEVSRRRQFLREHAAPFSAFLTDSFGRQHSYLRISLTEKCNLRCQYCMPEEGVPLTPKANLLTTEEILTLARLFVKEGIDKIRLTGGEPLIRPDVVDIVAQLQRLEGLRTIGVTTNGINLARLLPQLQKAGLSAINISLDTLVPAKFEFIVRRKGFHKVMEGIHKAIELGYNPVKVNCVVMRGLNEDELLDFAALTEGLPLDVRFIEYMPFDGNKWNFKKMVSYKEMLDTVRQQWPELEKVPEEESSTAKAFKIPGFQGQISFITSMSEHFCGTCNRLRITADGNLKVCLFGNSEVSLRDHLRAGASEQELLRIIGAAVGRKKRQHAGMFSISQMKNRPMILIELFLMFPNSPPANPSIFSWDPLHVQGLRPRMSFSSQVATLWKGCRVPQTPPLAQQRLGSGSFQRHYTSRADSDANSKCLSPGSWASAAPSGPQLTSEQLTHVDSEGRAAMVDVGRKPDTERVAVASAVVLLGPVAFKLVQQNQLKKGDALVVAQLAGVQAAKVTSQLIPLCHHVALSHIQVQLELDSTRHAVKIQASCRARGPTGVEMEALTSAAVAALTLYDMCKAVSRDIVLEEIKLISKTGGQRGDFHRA
Chain of UniProt O60337 (O60337 whole entry, looked up): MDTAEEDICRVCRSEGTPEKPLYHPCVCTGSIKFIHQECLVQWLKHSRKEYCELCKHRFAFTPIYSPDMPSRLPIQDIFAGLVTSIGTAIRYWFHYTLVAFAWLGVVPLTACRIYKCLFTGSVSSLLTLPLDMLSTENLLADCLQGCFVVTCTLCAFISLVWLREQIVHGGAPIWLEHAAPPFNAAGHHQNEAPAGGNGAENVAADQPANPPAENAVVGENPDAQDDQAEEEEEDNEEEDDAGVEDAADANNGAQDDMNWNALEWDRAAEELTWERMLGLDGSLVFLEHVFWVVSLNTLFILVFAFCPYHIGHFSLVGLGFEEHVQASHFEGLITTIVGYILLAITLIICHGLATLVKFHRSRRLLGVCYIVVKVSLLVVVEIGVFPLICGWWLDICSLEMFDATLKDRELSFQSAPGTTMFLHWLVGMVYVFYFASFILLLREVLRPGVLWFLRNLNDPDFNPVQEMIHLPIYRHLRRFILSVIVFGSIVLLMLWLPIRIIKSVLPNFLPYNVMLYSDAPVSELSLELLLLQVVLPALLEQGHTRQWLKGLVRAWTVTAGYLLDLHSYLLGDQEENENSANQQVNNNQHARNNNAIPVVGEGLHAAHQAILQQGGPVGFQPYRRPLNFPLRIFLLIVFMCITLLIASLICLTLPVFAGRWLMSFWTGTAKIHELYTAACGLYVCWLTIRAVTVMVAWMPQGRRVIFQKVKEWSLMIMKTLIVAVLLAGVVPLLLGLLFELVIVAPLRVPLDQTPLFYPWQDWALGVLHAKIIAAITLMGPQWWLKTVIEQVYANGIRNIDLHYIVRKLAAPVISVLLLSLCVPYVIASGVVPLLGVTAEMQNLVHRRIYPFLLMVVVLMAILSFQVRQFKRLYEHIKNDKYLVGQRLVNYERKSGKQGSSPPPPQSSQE
Chain of UniProt Q15334 (Q15334 whole entry, looked up): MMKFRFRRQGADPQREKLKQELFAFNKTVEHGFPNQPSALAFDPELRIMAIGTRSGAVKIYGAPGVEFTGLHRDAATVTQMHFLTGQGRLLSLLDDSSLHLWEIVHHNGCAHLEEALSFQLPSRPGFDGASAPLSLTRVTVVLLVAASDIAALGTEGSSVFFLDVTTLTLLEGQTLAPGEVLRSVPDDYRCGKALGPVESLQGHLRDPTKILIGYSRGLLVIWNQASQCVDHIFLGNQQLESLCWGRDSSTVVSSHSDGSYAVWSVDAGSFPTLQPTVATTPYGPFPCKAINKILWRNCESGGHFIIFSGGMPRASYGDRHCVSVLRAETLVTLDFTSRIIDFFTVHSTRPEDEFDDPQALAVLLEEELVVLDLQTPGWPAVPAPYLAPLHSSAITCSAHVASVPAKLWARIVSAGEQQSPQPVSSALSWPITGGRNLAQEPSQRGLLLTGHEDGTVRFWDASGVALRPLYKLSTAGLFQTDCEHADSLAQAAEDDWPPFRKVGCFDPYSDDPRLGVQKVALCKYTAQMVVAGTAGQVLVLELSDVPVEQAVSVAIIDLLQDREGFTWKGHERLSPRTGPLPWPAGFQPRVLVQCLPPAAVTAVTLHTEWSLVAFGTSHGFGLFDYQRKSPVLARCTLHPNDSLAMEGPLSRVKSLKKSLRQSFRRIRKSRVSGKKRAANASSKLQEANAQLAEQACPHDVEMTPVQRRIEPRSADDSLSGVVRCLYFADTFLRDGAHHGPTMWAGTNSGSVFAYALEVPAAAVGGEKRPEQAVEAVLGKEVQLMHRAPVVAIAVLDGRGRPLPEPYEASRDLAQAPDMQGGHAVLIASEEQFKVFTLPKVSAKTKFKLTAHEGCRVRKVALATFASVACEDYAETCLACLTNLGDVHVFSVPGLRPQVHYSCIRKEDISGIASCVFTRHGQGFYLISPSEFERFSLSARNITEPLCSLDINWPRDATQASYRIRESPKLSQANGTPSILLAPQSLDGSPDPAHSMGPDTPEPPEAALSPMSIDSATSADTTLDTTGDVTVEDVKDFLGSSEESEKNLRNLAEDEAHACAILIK
Chain of UniProt O95202 (O95202 whole entry, looked up): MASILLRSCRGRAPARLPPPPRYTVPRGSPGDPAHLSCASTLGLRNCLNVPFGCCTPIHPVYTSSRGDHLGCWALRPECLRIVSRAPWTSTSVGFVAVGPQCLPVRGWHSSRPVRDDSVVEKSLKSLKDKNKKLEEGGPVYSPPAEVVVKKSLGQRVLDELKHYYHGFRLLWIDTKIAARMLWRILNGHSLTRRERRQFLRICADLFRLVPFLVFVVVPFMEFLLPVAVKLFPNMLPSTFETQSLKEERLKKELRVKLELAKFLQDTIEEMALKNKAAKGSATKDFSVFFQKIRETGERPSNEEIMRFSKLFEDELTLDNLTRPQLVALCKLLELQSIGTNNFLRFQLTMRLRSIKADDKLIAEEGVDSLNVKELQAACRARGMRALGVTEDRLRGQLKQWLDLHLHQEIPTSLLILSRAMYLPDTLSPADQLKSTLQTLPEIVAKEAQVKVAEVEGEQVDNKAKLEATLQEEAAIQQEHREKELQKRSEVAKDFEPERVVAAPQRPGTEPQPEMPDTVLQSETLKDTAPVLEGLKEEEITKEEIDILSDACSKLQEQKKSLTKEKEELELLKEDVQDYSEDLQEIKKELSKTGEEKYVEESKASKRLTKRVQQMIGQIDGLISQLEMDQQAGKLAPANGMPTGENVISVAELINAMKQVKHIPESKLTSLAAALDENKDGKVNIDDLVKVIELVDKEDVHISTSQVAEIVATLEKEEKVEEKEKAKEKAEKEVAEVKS
Chain of UniProt Q96RQ3 (Q96RQ3 whole entry, looked up): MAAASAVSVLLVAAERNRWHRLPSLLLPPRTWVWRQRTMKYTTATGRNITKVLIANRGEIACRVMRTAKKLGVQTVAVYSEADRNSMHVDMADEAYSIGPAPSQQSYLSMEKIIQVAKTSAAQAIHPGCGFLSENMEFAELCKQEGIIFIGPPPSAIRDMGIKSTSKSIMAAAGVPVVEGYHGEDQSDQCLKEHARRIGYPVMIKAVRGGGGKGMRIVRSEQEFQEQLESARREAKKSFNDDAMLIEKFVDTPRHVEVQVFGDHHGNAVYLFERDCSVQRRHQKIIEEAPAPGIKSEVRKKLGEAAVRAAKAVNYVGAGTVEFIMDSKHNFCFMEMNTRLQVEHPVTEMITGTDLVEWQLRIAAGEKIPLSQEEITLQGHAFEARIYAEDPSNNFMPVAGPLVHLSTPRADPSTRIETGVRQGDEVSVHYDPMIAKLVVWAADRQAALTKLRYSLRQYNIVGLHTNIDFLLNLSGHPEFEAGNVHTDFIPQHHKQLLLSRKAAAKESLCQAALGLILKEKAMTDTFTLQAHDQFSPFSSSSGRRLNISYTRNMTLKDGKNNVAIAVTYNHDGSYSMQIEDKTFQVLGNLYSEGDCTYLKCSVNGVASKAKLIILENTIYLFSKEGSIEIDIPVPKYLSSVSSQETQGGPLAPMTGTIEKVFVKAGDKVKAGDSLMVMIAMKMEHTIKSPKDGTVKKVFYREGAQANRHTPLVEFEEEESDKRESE
Chain of UniProt O95777 (O95777 whole entry, looked up): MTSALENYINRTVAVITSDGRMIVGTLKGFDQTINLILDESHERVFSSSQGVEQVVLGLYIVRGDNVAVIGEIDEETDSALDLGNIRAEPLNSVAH

Target	log2 fold change (nilotinib)	log2 fold change [1]	log2 fold change (dasatinib)	log2 fold change [2]	log2 fold change [3]	log2 fold change (quisinostat)	log2 fold change (tipifarnib)	log2 fold change [4]	log2 fold change [5]	log2 fold change [6]
MAPKAPK5 (UniProt Q8IW41)	-0.003	0.056	0.011	0.064	0.024	-0.222	-0.065	0.519 (active)	-0.006	-0.006
MBLAC2 (UniProt Q68D91)	0.028	-0.076	-0.003	-0.126	0.059	0.026	0.08	0	-0.005	0.005
LRIF1 (UniProt Q5T3J3)	-0.147	0.086	0.047	0.022	-0.011	0	0.057	-0.008	-0.163	-0.056
MLH1 (UniProt P40692)	0	0.014	-0.007	0.03	0.031	-0.043	0.005	0.061	0.067	-0.046
MRPL30 isoform 2 (UniProt Q8TCC3)	-0.048	-0.066	-0.038	0.047	0.03	-0.13	0.052	-0.007	0	0.039
LETM1 (UniProt O95202)	0.038	-0.021	-0.008	0.048	0.007	0.043	0.008	-0.012	-0.011	-0.024
MOCS1 isoform 8 (UniProt Q9NZB8)	0.188	-0.03	0.074	0.227	-0.013	-0.082	-0.231	0.093	0.021	-0.033
MAP2K7 isoform 4 (UniProt O14733)	0.017	-0.101	-0.093	0	0.22	0.001	-0.024	0.033	0.001	0.002
MACO1 (UniProt Q8N5G2)	-0.003	0.017	-0.092	0.066	0.004	0.042	0.042	0.033	-0.02	0.054
MON2 isoform 5 (UniProt Q7Z3U7)	-0.006	-0.021	-0.072	0.018	0.039	-0.074	-0.004	0.021	0.005	-0.003
MCCC1 (UniProt Q96RQ3)	-0.025	0.002	-0.103	0.027	0.008	-0.049	0.031	0.035	0.008	-0.045
LLGL1 (UniProt Q15334)	0	0.149	-0.011	0.052	0.016	-0.046	-0.077	0.159	0.053	0.075
KPNA4 (UniProt O00629)	-0.013	0.006	0.063	0.018	0.003	-0.088	-0.033	-0.012	0	-0.058
MAP2K5 (UniProt Q13163)	0.019	-0.086	-0.229	-0.143	0.079	-0.152	-0.015	0.925 (active)	0.035	-0.048
LIMK2 isoform 3 (UniProt P53671)	0.074	0.06	-0.126	0.07	-0.099	-0.003	-0.05	-0.066	-0.064	0.008
LIMK1 (UniProt P53667)	-0.315	0.008	0.4	0.031	0.146	-0.145	0.102	0.126	0.118	–
KLHL36 (UniProt Q8N4N3)	0.012	-0.104	-0.021	0.027	0.049	0.043	0.067	0.007	-0.023	-0.014
MAP11 (UniProt Q8WVR3)	-0.088	0.002	0.002	0.021	-0.058	-0.026	-0.063	0.037	-0.014	-0.007
MAPK6 (UniProt Q16659)	-0.065	0.085	0.032	0.05	0.039	-0.003	-0.081	0.055	0.017	-0.028
MARCHF6 (UniProt O60337)	0.164	-0.024	-0.136	0.04	-0.169	-0.085	-0.179	-0.025	-0.023	-0.008
LTN1 isoform 3 (UniProt O94822)	0.006	-0.007	-0.086	-0.009	0.014	-0.023	-0.002	0.044	-0.016	-0.027
LAS1L (UniProt Q9Y4W2)	-0.019	0.008	0.025	0.029	-0.019	-0.083	-0.013	0.033	0.044	-0.024
KLC2 (UniProt Q9H0B6)	0.016	0.013	-0.062	0.067	0.041	-0.017	0.063	0.012	0.013	-0.036
MORC3 (UniProt Q14149)	0.001	0.012	0.006	-0.015	0.046	-0.018	-0.01	0.037	-0.017	-0.004
MRPL10 isoform 2 (UniProt Q7Z7H8)	0.009	0.016	-0.019	0.025	0.054	-0.22	-0.017	0.015	0.024	-0.011
LSM8 (UniProt O95777)	0.132	0	0.012	0.045	0.004	-0.043	0.048	-0.02	-0.035	0.033
MCU (UniProt Q8NE86)	-0.044	0.012	-0.065	0.072	0.006	-0.054	-0.096	0.011	0.025	-0.085

Source: the supplement of paper PMC10849652
